Hit rate of the full screen: of about 48,000 compounds, about 13,000 (27%) showed an effect of 50% or more. The list shows a part of the results.

The subject of the assay is Wolbachia pipientis. In words: Anti-Wolbachia Cell-Based Screen. It counts as functional. The arrangement: scale not given: in the data most compounds retested in dose-response had high values. The note with it: 5 µM.
Turning to `O=C(c1ccno1)N1CCOC[C@H](Oc2ccccc2)C1`, the “Percent Effect” value was -14.73%. Take `O=C(Nc1cnccn1)[C@H]1CC[C@@H]2[C@@H](CCN2Cc2ccoc2)O1.O=C(O)C(F)(F)F`: the “Percent Effect” value was 111.7%. In the case of `CC(C)CN1CC(C(=O)N(C)CCc2cn[nH]c2)CC1=O` (stereo not drawn) it was -9.129%; in that of `Cc1nn(C)c(C)c1C1CCCN1C(=O)Cc1cn2ccsc2n1` (stereo not drawn), 10.74%; in that of `Cc1cnn(-c2ccc(C(=O)N3CCCC(n4ccnc4C)C3)cc2)c1` (stereo not drawn), 110%.

As to `O=C(c1n[nH]cc1Cl)N1CCCC(n2nnc3cc(F)ccc32)C1` (stereo not drawn), the “Percent Effect” value stood at 121.3%. For the compound `Cc1cc(NC(=O)Cc2ccc3c(c2)OCO3)n(C)n1`, the “Percent Effect” value is 120.5%. In the case of `CNC(=O)C1(c2cnccn2)CCCN1C(=O)c1cccnc1OC` (stereo not drawn) it was 97.1%; in that of `Cc1nn(C)c(N(C)C)c1CNCc1nnc2n1CCCCC2.Cl`, 5.74%; in that of `Cc1nc2n(n1)CC(NCC(=O)N(C)Cc1cccs1)CC2` (stereo not drawn), 8.702%.

`O=C(CNc1nc(C2CC2)ns1)N1CCc2sccc2C1`: the “Percent Effect” value is on record as -3.427%. As for `COc1ccc(C(=O)N2CCC3(CCC(=O)N(C(C)C)C3)CC2)cc1C`, the “Percent Effect” value was 7.605%. For the compound `CC(C)c1cccc(N2CCCC3(CCC(=O)N(C4CC4)C3)C2)n1` (stereo not drawn), the “Percent Effect” value worked out at 105.3%. With `c1cncc(CNC2CCc3ncnn3C2)c1` (stereo not drawn), the “Percent Effect” value is given as 100.1%. `CN(C)C(=O)N1CC2(CCN(CC3CC3)CC2)c2cc(F)ccc21.O=C(O)C(F)(F)F`: the “Percent Effect” value is -28.12%.

In the case of `CC(C)NC(=O)NCc1cc(-c2ccco2)n(CC(F)(F)F)n1`, the “Percent Effect” value was found to be 112.4%. As for `O=c1[nH]c(N2CCCCC2)nc2c1CCN(Cc1cccnc1)C2`, the “Percent Effect” value was 95.47%.

With `COCC1CCCN(c2cncc(OCc3ccccc3)n2)C1` (stereo not drawn), the “Percent Effect” value worked out at 88.62%. As for `CS(=O)(=O)NCC(=O)NC1(c2ccc(Cl)c(Cl)c2)CC1`, the “Percent Effect” value is given as -6.64%.

Turning to `COc1ccccc1[C@@H]1CN(C(=O)c2csc(C)n2)C[C@H]1C(=O)O`, the “Percent Effect” value is -8.955%. Consider `CC(CNS(N)(=O)=O)c1ccc(F)c(F)c1` (stereo not drawn), for which the “Percent Effect” value is -14.37%.

Regarding `Cc1ccc(C(O)CNC(=O)NCc2nc(C)cs2)cc1` (stereo not drawn), the “Percent Effect” value is given as -27.45%. For the compound `COCCNC(=O)c1cc(S(=O)(=O)N2CCCCC2)cs1`, the “Percent Effect” value was 0.5112%. Take `COc1ccc(CCC(=O)N2CCCC2Cn2cc(C)cn2)cc1F` (stereo not drawn): the “Percent Effect” value is -0.1438%. Consider `Cl.O=C(CN1CCC[C@H]1C(=O)O)NCCOc1cccc(Cl)c1`, for which the “Percent Effect” value is listed as -9.308%. Consider `c1cnc2[nH]c(C3CCNCC3)c(CN3CCOCC3)c2c1`, for which the “Percent Effect” value was determined as 102.1%.

For `Cc1ocnc1C(=O)N1CCCN(Cc2cscn2)CC1`, the “Percent Effect” value is given as 126.9%. Turning to `COc1ccccc1N1CCN(C(=O)Cn2nc(C)c(C)c2C)C(C)C1` (stereo not drawn), the “Percent Effect” value was found to be 5.362%.

Regarding `CC(C)CCN1N=C(C(=O)N2CCCCCC2)S(=O)(=O)c2ccccc21`, the “Percent Effect” value was 20.76%. In the case of `Cc1cc(CN(C)C(=O)NC2CCC(O)CC2)no1` (stereo not drawn), the “Percent Effect” value is -5.162%. In the case of `CCC(CNS(C)(=O)=O)Oc1ccccc1F` (stereo not drawn), the “Percent Effect” value was -7.569%. On to `COCc1ccc(CNc2cnn(C(C)(C)C)c(=O)c2Cl)cc1`, for which the “Percent Effect” value is given as 2.959%. To `C/C=C(\C)CN1CCCn2nc(CNC(=O)C3CCC3)cc2C1` belongs 8.995%; to `O=C(Cn1c(=O)oc2ccccc21)N1Cc2cncnc2C1`, -8.946%; to `CC(=O)NC1CCCN(C(=O)CNc2cc(Cl)cc(Cl)c2)C1` (stereo not drawn), -7.422%.

Consider `COc1ccc(NC(=O)CCC2CCCN(Cc3ncon3)C2)c(C)c1` (stereo not drawn), for which the “Percent Effect” value was 0.05921%. Regarding `CC(C)c1nc(CN(C)C2CCN(CCn3cc(C#N)cn3)C2)no1` (stereo not drawn), the “Percent Effect” value worked out at 72.8%. For `O=C(c1ccncc1)N1CCN(C(=O)c2coc3ccccc23)CC1`, the “Percent Effect” value was -6.895%. Consider `CCNC(=O)N1CCCCC1CCO` (stereo not drawn), for which the “Percent Effect” value stood at -12.11%.

Turning to `Cc1ccc(N2CCCC(N3CCC4(CC3)OCCO4)C2=O)cc1` (stereo not drawn), the “Percent Effect” value was determined as -7.017%. `CC(=O)N1Cc2ccccc2CC1C(=O)Nc1ccc(N(C)C)cn1` (stereo not drawn): the “Percent Effect” value is listed as -0.765%. Take `CC(=O)N(Cc1ncc(C)o1)C1CCN(Cc2ccccc2C#N)C1` (stereo not drawn): the “Percent Effect” value came out at 110%. To `CCN(Cc1nc(-c2ccco2)no1)Cc1cccc2c1OCO2` belongs -4.038%. To `Cn1cc(C2CCCN2C(=O)c2cn(-c3ccccc3)nn2)cn1` (stereo not drawn) belongs 82.94%; to `COc1ccccc1OC1CCN(C(=O)CCCN2CCOCC2)CC1`, 10.26%. For `CC(C)(C)c1oc(C(N)=O)cc1CN1CCCCC1CN1CCOCC1` (stereo not drawn), the “Percent Effect” value is reported as -21.84%. In the case of `CNc1cc(-c2nc(CCN3CCCC3=O)no2)ccn1` it was 8.6%. As for `CCCC(O)CN1CC(C)(C)CN(C(=O)c2ccc(SC)cc2)CC1=O` (stereo not drawn), the “Percent Effect” value turned out to be 118.8%. For the compound `COCCN1C(=O)C2(CCC(C(=O)Nc3cccc(C)c3)CC2)N=C1C` (stereo not drawn), the “Percent Effect” value is recorded as -14.6%. To `Cc1ccc(OC2(C(=O)O)CCN(C(=O)c3cccc(F)c3)CC2)cn1` belongs 1.243%; to `O=C(C1CC1)N1CC[C@H]2C(=O)N(c3ccsc3)CCO[C@H]2C1`, 9.146%. As for `CC(C)Nc1nc2c(c(NC3CC3)n1)CN(C(=O)c1ccnnc1)CC2`, the “Percent Effect” value is 10.08%. `CCCc1cc(N2CCC(NC3CCS(=O)(=O)C3)CC2)nc(C)n1` (stereo not drawn): the “Percent Effect” value was -13.12%. In the case of `Cc1noc(C)c1CN(C)C(C)c1cccs1` (stereo not drawn), the “Percent Effect” value is -4.592%. Consider `Cc1nn(C)c(N(C)C)c1CNCc1cccc(OCCN(C)C)c1`, for which the “Percent Effect” value is on record as -12.69%. Consider `O=C(NCCCN1CCOCC1)C1CCCN(Cc2ccco2)C1` (stereo not drawn), for which the “Percent Effect” value came out at 1.976%. Regarding `COc1c(CNCc2cccc(Cn3ccnc3)c2)c(C)nn1C`, the “Percent Effect” value is -8.562%. As to `O=C(c1cccc(Cl)c1)N1CCCC(Nc2ccc(F)cc2)C1` (stereo not drawn), the “Percent Effect” value was -14.25%. On to `CC[C@H](C)[C@H](N)C(=O)Nc1nc(-c2cnc(N(C)CCO)nc2)cs1`, for which the “Percent Effect” value amounted to 103.7%.

On to `Cc1noc(C)c1CNS(=O)(=O)N(C)Cc1ccccc1Br`, for which the “Percent Effect” value is -0.1877%.

`OCC1CCCN1c1cc(N2CCN(c3ccccn3)CC2)ncn1` (stereo not drawn): the “Percent Effect” value was 2.004%. For the compound `O=C(Nc1ccccc1C(=O)NCCN1CCOCC1)c1ccco1`, the “Percent Effect” value is 0.2432%. In the case of `CS(=O)(=O)CCSCc1cccc2cccnc12` it was -12.23%; in that of `O=C(O)C(F)(F)F.O=C(O)C(F)(F)F.c1cncc(N2CCCn3nnc(CN4CCCCC4)c3C2)c1`, 109.4%.

As to `COc1ccccc1C(=O)N(C)Cc1ncc(C)c(OC)c1C`, the “Percent Effect” value is given as -3.019%. Regarding `COCC1c2c(cnn2CC2CC2)CCN1Cc1ccsc1.O=C(O)C(F)(F)F.O=C(O)C(F)(F)F` (stereo not drawn), the “Percent Effect” value turned out to be 107.6%.

As to `Cn1ncc2c(N3CCCN(C(=O)c4ccsc4)CC3)ncnc21`, the “Percent Effect” value came to 109.6%. In the case of `Cc1cnc2n(c1=O)CC(C(=O)Nc1ccccc1Cl)CS2` (stereo not drawn) it was -3.995%; in that of `CCN(CC)c1ccc(NC(=O)NC(C)Cn2cccn2)cn1` (stereo not drawn), -15.96%; in that of `CSCCCNc1ncnc2cccc(F)c12`, -37.93%. Turning to `O=C1CCCN1CCN1CC[C@@]2(O)CCN(c3ncccn3)C[C@H]2C1`, the “Percent Effect” value is -11.72%. With `CCC(CC)c1cc(CNC(=O)N2CCCC(c3ncc[nH]3)C2)on1` (stereo not drawn), the “Percent Effect” value came to -2.928%. On to `COCCN1CCC1c1cc(NC2CCCC2)nc(C)n1` (stereo not drawn), for which the “Percent Effect” value came out at 74.49%. Take `Cc1ccn(-c2ccc(C(=O)N3CCCC(n4ccnc4)C3)cc2)n1` (stereo not drawn): the “Percent Effect” value is 4.214%. `CCOCC1COCCC12CCN(C(=O)C1=CCCC1)CC2` (stereo not drawn): the “Percent Effect” value is listed as -18.23%. Consider `Nc1cc(-c2c[nH]nc2C2CCCN2S(=O)(=O)c2ccccc2)ccn1` (stereo not drawn), for which the “Percent Effect” value was found to be 96.1%. With `CC(=O)N1N=C(c2ccccc2)OC1C(=O)NCCC1=CCCCC1` (stereo not drawn), the “Percent Effect” value is given as -1.689%.

On to `COCc1cncc2c1CCN(C(=O)c1cccc(C#N)c1)C2.O=C(O)C(F)(F)F`, for which the “Percent Effect” value was 95.5%. To `Cc1n[nH]c(C)c1CCC(=O)N(C)Cc1cn[nH]c1-c1ccc(F)cc1` belongs 62.4%; to `CC(C)Nc1ncnc2c1CCN(c1cc(C(F)(F)F)ncn1)CC2`, -0.2205%; to `Cc1ccc(C(=O)N(C)Cc2csc(C)n2)c(=O)[nH]1`, 127.5%. As for `CCN(Cc1ccc(OC)c(F)c1)Cc1nc2c(cnn2C)c(=O)[nH]1`, the “Percent Effect” value is listed as 142.5%. As to `Cn1cc(C(=O)CC2CCCN2C(=O)c2ccc(Cl)cn2)cn1` (stereo not drawn), the “Percent Effect” value is listed as -8.745%.

Turning to `CCCS(=O)(=O)N1CCCC(c2cccc(C(=O)O)c2)C1` (stereo not drawn), the “Percent Effect” value is given as 9.239%. To `CCn1ccnc1CN1CCC(CNC(=O)c2ccc(C)nc2)C1` (stereo not drawn) belongs -5.867%; to `Cc1nc(N(C)C)cc(C2(C)CCNCC2)n1`, 111%. To `CC(C(=O)Nc1cccc(F)c1)N(C)CCN1CCOCC1` (stereo not drawn) belongs 11.62%; to `Cc1nnc(NCC2(c3ccc(Cl)cc3Cl)CCOCC2)c(C#N)c1C`, 25.06%; to `CS(=O)(=O)CCNC(=O)Nc1sc2ccccc2c1Cl`, -6.956%. Consider `CCN1CCC(c2nc3ccc(NC(C)C)cn3n2)CC1.O=C(O)C(F)(F)F`, for which the “Percent Effect” value is -4.484%. Regarding `CCn1cnnc1CNC(=O)N1CCC(Cc2cccnc2)CC1`, the “Percent Effect” value was 3.678%. With `CCc1ccc(S(=O)(=O)Nc2cnc(N3CCOCC3)nc2)cc1`, the “Percent Effect” value came out at 1.019%.

On to `CC(C)c1nnc(CN2CCCC2C(=O)OCc2ccccc2)o1` (stereo not drawn), for which the “Percent Effect” value is recorded as 4.736%.

Take `Cc1ccc(Nc2c(C#N)c(=O)n(C)c(=O)n2C)cc1F`: the “Percent Effect” value came to 8.024%. Consider `CS(=O)(=O)N1CCO[C@@H]2CN(Cc3ccc(F)cc3)C[C@@H]2C1`, for which the “Percent Effect” value was determined as -1.129%. Take `Cc1nccn1CCC1CCN(c2ncccn2)CC1`: the “Percent Effect” value is -9.43%. Take `Cc1cc(C)n(CC(=O)N2CCC(NS(=O)(=O)c3ccccc3)CC2)n1`: the “Percent Effect” value was -8.172%.

Consider `NC(=O)Nc1cccc(F)c1C(=O)NC1CCCC1`, for which the “Percent Effect” value is listed as 2.904%.

Take `CCN(C)c1ncnc2c1CCN(CC1CCOC1)CC2.O=C(O)C(F)(F)F` (stereo not drawn): the “Percent Effect” value worked out at -11.17%.

On to `CCNc1ccnc(NC2CCN(CC(N)=O)CC2)n1`, for which the “Percent Effect” value is on record as 2.921%. Consider `Cc1nn(C(C)C)c(C)c1S(=O)(=O)Nc1cccc(C(=O)O)c1`, for which the “Percent Effect” value stood at 0.846%. To `CC1CN(CC(=O)N2CCCC2)CCN1c1ccc2nncn2n1` (stereo not drawn) belongs -2.378%. In the case of `CCOc1cc([C@@H]2N[C@H](c3nccs3)Cc3ccsc32)ccc1OC`, the “Percent Effect” value worked out at 100.4%. To `CCOc1cc(CNCCCn2ccnc2)cc(Cl)c1OCC` belongs -4.315%; to `CSc1nnc(CNC(=O)Nc2ccccc2Br)n1C`, 152.8%.

In the case of `Cc1ccc(-c2noc([C@H](N)CC(C)C)n2)nn1`, the “Percent Effect” value is reported as 0.7851%. To `CN1CCN(c2cc(CCNC(=O)C3CCC3)nc(C3CC3)n2)CC1` belongs -16.77%; to `Cn1cnnc1SCc1cc2c(cc1Br)OCO2`, 98.1%.

Source of the values: ChEMBL document CHEMBL3988442, “University of Dundee, Small-Polar-MMV Screening Library” (2021).
